Among the data in PubChem BioAssay are z-score and composite z-score values, retold here.

Experiment [1] in a line: compound effects on lung adenocarcinoma cell viability – A549, calcein-AM fluorescence, 48 h, basal, profiling panel (AID 1162). Further: test concentration not given here. As to conditions: higher = more signal.
The nature of experiment [2]: compound effects on differentiated 3T3-L1 adipocyte viability – cell-based, 3T3-L1 adipocytes, calcein-AM fluorescence, 48 h, basal, profiling panel (AID 1163). Further: test concentration not given here. To be noted: 3T3-L1 adipocytes viability, higher = more signal.
A short description of experiment [3]: compound effects on hepatocellular carcinoma cell viability – HepG2, calcein-AM fluorescence, 48 h, basal, profiling panel (AID 1164). Further: test concentration not given here. To be noted: higher = more signal.
Experiment [4] is described as follows: compound effects on multiple myeloma cell viability – MM1S, calcein-AM fluorescence, 48 h, basal, profiling panel (AID 1165). Further: test concentration not given here. As to conditions: higher = more signal.
A short description of experiment [5]: calcein-AM signal in unstimulated myeloma cells – cell-based, calcein-AM fluorescence, 48 h, PK04 Diversity Set, profiling panel (AID 1166).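 Further: cells grown under basal conditions without added stimulus; test concentration not given here.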 As to conditions: RPMI8226 myeloma viability, higher = more signal.
A short description of experiment [6]: JC-1 mitochondrial signal, unstimulated HepG2 cells – cell-based, JC-1 fluorescence, 24 h, 100 nL compound, profiling panel (AID 1167). Further: test concentration not given here. To be noted: HepG2 mitochondrial potential, higher = more signal.
Experiment [7] is described as follows: JC-1 mitochondrial signal, unstimulated adipocytes – cell-based, JC-1 fluorescence, 3T3-L1 adipocytes, 24 h, 100 nL compound, profiling panel (AID 1168). Further: test concentration not given here. To be noted: JC-1 mitochondrial fluorescence, higher = more signal, called active from +8 up or from −8 down.
Experiment [8] in a line: JC-1 mitochondrial signal, unstimulated myeloma cells – cell-based, JC-1 fluorescence, RPMI8226, 24 h, 100 nL compound, profiling panel (AID 1169). Further: test concentration not given here. To be noted: JC-1 mitochondrial potential fluorescence, higher = more signal.
Experiment [9] in a line: JC-1 mitochondrial signal, unstimulated MM1S myeloma – cell-based, JC-1 fluorescence, 24 h, 100 nL compound, profiling panel (AID 1170). Further: test concentration not given here. To be noted: MM1S mitochondrial potential, higher = more signal.
Experiment [10] can be described thus: resazurin metabolic signal in A549 cells – cell-based, resazurin fluorescence, 24 h, PK04 Diversity Set, profiling panel (AID 1171). Further: test concentration not given here. As to conditions: A549 viability, higher = more signal, called active from +8 up or from −8 down. (In general: Alamar Blue is a resazurin reagent that responds to reducing activity.)
Experiment [11] is described as follows: resazurin metabolic signal in HepG2 cells – cell-based, resazurin fluorescence, 24 h, PK04 Diversity Set, profiling panel (AID 1172). Further: test concentration not given here. As to conditions: HepG2 viability, higher = more signal.
Experiment [12] in a line: budding yeast growth changes without added modifier – OD600, strain BY4716, 24 h, basal condition, primary screen (AID 1173). As to conditions: S. cerevisiae BY4716 growth, OD600, 24 h; higher = more signal, called active from +8 up or from −8 down.
A short description of experiment [13]: viability profiling in MM1S myeloma cells – cell-based, resazurin fluorescence, basal, 24 h, PK04 Diversity Set, profiling panel (AID 1174). Further: test concentration not given here. To be noted: higher = more signal, called active from +8 up or from −8 down.
In experiment [14] the target is Dihydroorotate dehydrogenase (quinone), mitochondrial (Plasmodium falciparum (isolate 3D7)) (UniProt Q08210). Kind of experiment: inhibition of P. falciparum DHODH – biochemical, C-terminal His tag, absorbance 600 nm, primary screen (AID 1175).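 Further: recombinant parasite enzyme with a five histidine tag at its C terminus; test concentration not given here.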 As to conditions: PfDHODH enzyme, DCIP absorbance 600 nm; higher = more signal, called active from +8 up or from −8 down.
Dihydroorotate dehydrogenase (quinone), mitochondrial (Plasmodium falciparum (isolate 3D7)), sequence (Q08210 whole entry, looked up): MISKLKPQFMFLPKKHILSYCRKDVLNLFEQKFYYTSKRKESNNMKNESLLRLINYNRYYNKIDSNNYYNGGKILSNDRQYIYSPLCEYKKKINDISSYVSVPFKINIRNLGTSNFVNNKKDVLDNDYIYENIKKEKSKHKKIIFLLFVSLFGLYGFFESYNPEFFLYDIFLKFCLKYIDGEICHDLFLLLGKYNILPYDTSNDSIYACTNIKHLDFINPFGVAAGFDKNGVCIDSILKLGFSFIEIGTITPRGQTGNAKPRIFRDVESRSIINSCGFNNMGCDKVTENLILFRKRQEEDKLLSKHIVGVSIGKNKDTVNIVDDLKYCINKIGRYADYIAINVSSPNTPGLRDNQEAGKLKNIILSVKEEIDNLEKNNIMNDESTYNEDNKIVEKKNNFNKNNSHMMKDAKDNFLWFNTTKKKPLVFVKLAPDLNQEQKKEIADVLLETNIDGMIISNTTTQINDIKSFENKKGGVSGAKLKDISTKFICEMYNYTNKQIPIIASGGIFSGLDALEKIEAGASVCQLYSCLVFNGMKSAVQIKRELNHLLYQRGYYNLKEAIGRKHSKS
Experiment [15] in a line: inhibition of PAO1 biofilm formation – strain PAO1, LB-PBS medium, absorbance 600 nm, primary screen (AID 1176). Further: test concentration not given here. As to conditions: P. aeruginosa PAO1 growth/biofilm, A600, 12 h; higher = more signal.
Experiment [16] in a line: growth modulation of vineyard yeast isolate – strain RM11-1a, OD600, basal, 24 h, primary screen (AID 1177).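 Further: cultures grown under basal conditions with no added stressor; test concentration not given here.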 To be noted: S. cerevisiae RM11-1a growth, OD600, 24 h; higher = more signal, called active from +8 up or from −8 down.
A short description of experiment [17]: growth of efflux-deficient E. coli DRC39 – strain DRC39, OD650, 24 h, E. coli filamentation inducers, primary screen (AID 1178).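 Further: growth measured as culture turbidity by optical density at 650 nm; test concentration not given here.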 To be noted: E. coli DRC39 acrAB, higher = more signal, called active from +8 up or from −8 down.
A short description of experiment [18]: growth of efflux-deficient E. coli DRC39 – strain DRC39, OD650, 48 h, E. coli filamentation inducers, primary screen (AID 1179).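 Further: screen aims at cell division blockers that make cells filament.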 As to conditions: E. coli DRC39 delta-acrAB growth, higher = more signal, called active from +8 up or from −8 down.
Experiment [19] can be described thus: viability profiling in RPMI8226 myeloma cells – cell-based, resazurin fluorescence, basal, 24 h, PK04 Diversity Set, profiling panel (AID 1180).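 Further: RPMI8826 multiple myeloma cell line at 5000 cells per well; test concentration not given here.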 As to conditions: higher = more signal.
Experiment [20] concerns the target E3 ubiquitin-protein ligase XIAP (Homo sapiens) (UniProt P98170). Kind of experiment: small molecules binding XIAP protein – biophysical, small-molecule microarray, fluorescence 635 nm, primary screen (AID 1181).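 Further: score merges 667 nm emission and signal to noise over triplicate slides.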 To be noted: higher = more signal.

Activity calls are given as the source filed them. Unless noted, how the calls were made is not given here.

E3 ubiquitin-protein ligase XIAP (Homo sapiens), sequence (P98170 whole entry, looked up): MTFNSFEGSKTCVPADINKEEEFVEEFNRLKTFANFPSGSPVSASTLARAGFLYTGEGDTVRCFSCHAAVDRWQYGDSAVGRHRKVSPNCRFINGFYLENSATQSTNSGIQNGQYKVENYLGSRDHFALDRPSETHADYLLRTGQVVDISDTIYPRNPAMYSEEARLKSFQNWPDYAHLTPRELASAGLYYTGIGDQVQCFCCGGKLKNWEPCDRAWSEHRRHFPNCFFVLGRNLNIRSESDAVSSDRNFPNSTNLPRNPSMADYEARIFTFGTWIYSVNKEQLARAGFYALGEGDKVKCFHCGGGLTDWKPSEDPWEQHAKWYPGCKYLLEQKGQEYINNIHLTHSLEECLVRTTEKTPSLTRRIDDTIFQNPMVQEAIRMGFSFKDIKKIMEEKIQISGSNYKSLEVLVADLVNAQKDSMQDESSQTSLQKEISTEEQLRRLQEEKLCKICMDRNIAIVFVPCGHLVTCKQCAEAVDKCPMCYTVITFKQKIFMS

Consider `C=CCC(OC(C)=O)[C@@H]1[C@@H](N(Cc2cccc3ccccc23)C(=O)c2cccc3ccccc23)c2cc(OCCCO)ccc2N1C(=O)c1ccc2ccccc2c1` (stereo not given in full), for which the z-score was -0.0249 in experiment [1]; 0.521 in [2]; -0.184 in [3]; -0.189 in experiment [4]; 0.0694 in [5]; 2.48 in [6]. Moreover, the z-score in [7] was -0.419 (inactive); in [8], 0.489; in experiment [9], 0.591; in experiment [10] it was 0.933 (inactive); in experiment [11], 0.628; in [12], -0.775 (inactive). Further, the z-score is 0.62 (inactive) in experiment [13]; -1.44 (inactive) in [15]; -0.646 (inactive) in [16]; 0.745 (inactive) in experiment [17]; 0.386 (inactive) in experiment [18]; -0.0722 in [19]. Also, the composite z-score was -0.29 (inactive) in experiment [14] and -0.179 in experiment [20].
With `[N-]=[N+]=NCc1ccccc1[C@@H]1OC(c2ccc(OCCCO)cc2)=N[C@]1(Cc1ccccc1)C(=O)NCCN1CCOCC1`, the z-score in experiment [1] was 0.239; in experiment [2], 1.09; in experiment [3] it was 0.91; in experiment [4] it was -0.887; in experiment [5] it was 0.185; in experiment [6], 1.14. Besides, the z-score in experiment [7] was 0.69 (inactive); in [8], -0.191; in experiment [9], 0.424; in [10], 1.26 (inactive); in [11] it was -0.195; in experiment [12] it was -0.559 (inactive). The z-score in experiment [13] is 0.162 (inactive); in experiment [15], -0.279 (inactive); in [16], 1.89 (inactive); in experiment [17] it was 2.23 (inactive); in experiment [18], 0.528 (inactive); in [19], -0.0015. The values for the composite z-score in experiment [14] and in [20] were 1.16 (inactive) and -0.0125, respectively.
On to `NC(=O)N1C(=O)C2C(C1=O)C1C=C(CCCO)C2C(C2CC2)N1Cc1cccc(OC(F)(F)F)c1` (stereo not given), for which the z-score in experiment [1] was -0.307; in experiment [2], 0.0635; in experiment [3], 0.801; in [4], -2.82; in experiment [5] it was 0.0097; in [6] it was -0.348. The z-score in experiment [7] is 0.418 (inactive); in [8], 0.191; in experiment [9], 0.645; in experiment [10], -0.334 (inactive); in experiment [11], -0.807; in [12] it was -1.33 (inactive). The z-score in [13] is -0.217 (inactive); in experiment [15], -0.0585 (inactive); in [16] it was -0.0011 (inactive); in experiment [17], -0.149 (inactive); in [18], -0.508 (inactive); in [19] it was -0.762. In addition, the composite z-score in experiment [14] was -1.26 (inactive); in experiment [20], 0.312.
In the case of `COC(=O)[C@@]1(Cc2ccc(F)cc2)[C@H]2c3cc(C(=O)N(C)C)n(Cc4ccc(O)c(OC)c4)c3C[C@H]2CN1C(=O)c1ccccc1`, the z-score is 0.511 in experiment [1]; 0.997 in experiment [2]; -0.269 in [3]; -0.0229 in [4]; -1.92 in experiment [5]; 0.766 in experiment [6]. Besides, the z-score in [7] is -0.475 (inactive); in [8], -0.379; in [9] it was -1.63; in experiment [10] it was -0.88 (inactive); in experiment [11], -0.338; in [12] it was 1.15 (inactive). Further, the z-score was 0.0463 (inactive) in [13]; 1.72 (inactive) in experiment [15]; 0.301 (inactive) in [16]; 0.373 (inactive) in [17]; -1.35 (inactive) in experiment [18]; -0.997 in experiment [19]. Also, the composite z-score is -0.764 (inactive) in [14] and 0.0812 in experiment [20].
With `CC(C)(C)OC(=O)CC[C@]1(C(=O)N2CCCCC2)COC(c2ccc(OCCCO)cc2)=N1`, the z-score in experiment [1] is -0.34; in experiment [2] it was 0.162; in experiment [3], -0.614; in [4], -0.0601; in experiment [5], -0.225; in experiment [6], -0.696. Besides, the z-score is -0.378 (inactive) in experiment [7]; -0.492 in experiment [8]; -0.978 in [9]; 2.58 (inactive) in [10]; 2.29 in experiment [11]; -1.31 (inactive) in experiment [12]. The z-score is 0.619 (inactive) in experiment [13]; -1.17 (inactive) in experiment [15]; -0.398 (inactive) in experiment [16]; 0.134 (inactive) in experiment [17]; 0.139 (inactive) in [18]; 1.41 in experiment [19]. Further, the composite z-score was -0.509 (inactive) in experiment [14] and 0.162 in experiment [20].
